Rows were chosen to be rich in hits. Some 3.5% of all compounds tested hit in one or more screens of this group.
TEAD-YAP inh – TEAD-YAP interaction inhibition. hit rate 1.4% among 640,000. AID 1259422. HEK-TIYL cells, TEAD-Gal4/YAP UAS-luciferase luminescence. inhibition, % at 9.12 µM; in the data active = inhibition above about 32%;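 also: 0% = median of test compound wells and 100% = reference inhibitor wells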
MITF inh – blocks human microphthalmia-associated transcription factor | O75030 | AlphaScreen MITF homodimerization, bead proximity signal | inhibition, % at 2.6 µM | hit rate 0.91% among 650,000 | AID 1259374; in the data active = inhibition above about 50%;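 also: 0% = vehicle wells with protein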
FBW7 activator – human FBW7 E3 ligase activation, primary screen; Q969H0; AlphaScreen FBW7–phospho-cyclin E peptide binding, activator screen; normalized activity (activation), % at 26.1 µM; hit rate 0.13% among 650,000; AID 1259310; in the data active = normalized activity above about 1.9%;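 also: purified mutant Fbw7 with reduced substrate affinity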
Target sequence (Q969H0 whole entry, looked up): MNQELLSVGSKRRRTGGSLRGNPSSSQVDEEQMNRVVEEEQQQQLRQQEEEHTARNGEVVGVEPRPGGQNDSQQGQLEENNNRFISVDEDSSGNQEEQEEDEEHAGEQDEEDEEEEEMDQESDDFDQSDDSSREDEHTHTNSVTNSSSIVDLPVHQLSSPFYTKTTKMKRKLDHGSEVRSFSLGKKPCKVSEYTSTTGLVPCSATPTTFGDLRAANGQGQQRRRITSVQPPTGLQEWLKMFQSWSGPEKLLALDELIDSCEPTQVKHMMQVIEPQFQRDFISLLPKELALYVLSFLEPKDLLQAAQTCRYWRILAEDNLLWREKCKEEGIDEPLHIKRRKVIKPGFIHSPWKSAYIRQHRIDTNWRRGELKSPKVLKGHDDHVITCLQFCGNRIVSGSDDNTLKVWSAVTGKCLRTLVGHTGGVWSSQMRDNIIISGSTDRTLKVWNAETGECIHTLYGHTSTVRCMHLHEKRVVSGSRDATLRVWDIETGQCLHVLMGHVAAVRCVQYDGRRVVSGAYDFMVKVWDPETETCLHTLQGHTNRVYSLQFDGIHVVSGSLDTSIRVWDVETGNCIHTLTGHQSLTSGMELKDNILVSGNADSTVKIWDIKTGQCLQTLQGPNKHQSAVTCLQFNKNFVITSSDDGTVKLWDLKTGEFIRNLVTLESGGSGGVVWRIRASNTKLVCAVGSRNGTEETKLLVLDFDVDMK
GPR151 activ – human GPR151 activation; activation, % at 11.2 µM; PathHunter beta-arrestin GPR151 cells, luminescence; hit rate 1% among 650,000; Q8TDV0; in the data active = activation above about 4.9%;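 also: 0% = median of compound wells and 100% = cells with positive control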
* hit, by the source's call.

`CC(C)c1cc(=O)[nH]c(-n2nc(C3CC3)cc2NC(=O)C(C)(C)C)n1` gave TEAD-YAP inh 57.0*, MITF inh 2.8, FBW7 activator -1.2 and GPR151 activ 0.5.
`CCN(CC)C(=O)C1CCCN(c2nc(NCc3ccccc3)c3ncn(-c4ccccc4)c3n2)C1` (configuration not stated) gave TEAD-YAP inh -1.2, MITF inh 13.2, FBW7 activator 0.1 and GPR151 activ 0.7.
`COc1cccc(Oc2c(C)oc3cc(OS(C)(=O)=O)ccc3c2=O)c1` gave TEAD-YAP inh 44.1*, MITF inh -4.5, FBW7 activator 0.0 and GPR151 activ 0.7.
For Cc1c(C(=O)NCc2ccccc2Cl)oc2ccc(S(=O)(=O)N3CCOCC3)cc12 the results were TEAD-YAP inh -1.3, MITF inh 4.0, FBW7 activator 2.4* and GPR151 activ 1.5.
CCC(C)OC(=O)C1=C(C)NC2=C(C(=O)CC(c3ccccc3)C2)C1c1cccc2ccccc12 (configuration not stated) was read as TEAD-YAP inh 9.3, MITF inh 6.3, FBW7 activator 2.2* and GPR151 activ 0.2.
Screening CC(CS(=O)(=O)c1ccc2ccccc2c1)N1CCCCC1 (configuration not stated) returned TEAD-YAP inh 33.1*, MITF inh -6.2, FBW7 activator 0.3 and GPR151 activ 0.8.
`COC(=O)c1cccc(NS(=O)(=O)c2ccc(C)cc2)c1` gave TEAD-YAP inh 53.4*, MITF inh 5.5, FBW7 activator 0.1 and GPR151 activ 0.3.
For COc1cc(CN2CCN(S(=O)(=O)c3ccc([N+](=O)[O-])cc3)CC2)cc(OC)c1OC the results were TEAD-YAP inh -5.6, MITF inh 33.9, FBW7 activator -0.1 and GPR151 activ 0.2.
Screening Cc1nc(-c2ccccc2)sc1CC(=O)NCCSc1nncn1C returned TEAD-YAP inh -11.2, MITF inh 2.2, FBW7 activator -0.3 and GPR151 activ -0.6.
Screening COc1cccc(NC(=O)Cn2c(C)cc(=O)c3cccc(OC)c32)c1 returned TEAD-YAP inh 48.9*, MITF inh 6.0, FBW7 activator 0.7 and GPR151 activ 3.3.
For CCOc1ccc(/C=C(/C#N)c2nc(-c3ccc(Br)cc3)cs2)c(OCC)c1 the results were TEAD-YAP inh 4.7, MITF inh 0.1, FBW7 activator 0.3 and GPR151 activ 0.1.
Screening CCN(CC)c1ccc(/C=C2/SC(=S)N(CCC(=O)OC)C2=O)cc1 returned TEAD-YAP inh 61.6*, MITF inh 16.3, FBW7 activator 0.1 and GPR151 activ 0.4.
`Cc1cccc(C(=O)Nc2snc(Cl)c2C#N)c1` gave TEAD-YAP inh 38.6*, MITF inh -0.4, FBW7 activator 0.1 and GPR151 activ -0.2.
`Clc1cc(Cl)c2c(c1)C1C=CCC1C(c1ccccc1)N2` (configuration not stated) gave TEAD-YAP inh 9.7, MITF inh 12.4, FBW7 activator 0.1 and GPR151 activ -0.1.
COc1ccc(/C=N\NC(=O)c2n[nH]c3c2CCCC3)c(OC)c1OC was read as TEAD-YAP inh 61.4*, MITF inh -2.7, FBW7 activator 0.9 and GPR151 activ 0.8.
For O=C(Cc1cccs1)Nc1cccc(-c2ccc(N3CCCCC3)nn2)c1 the results were TEAD-YAP inh 51.5*, MITF inh -9.3, FBW7 activator -0.4 and GPR151 activ -3.5.
`CCOc1ccc(N=Cc2sc3ccccc3c2O)cc1` gave TEAD-YAP inh 87.9*, MITF inh -8.7, FBW7 activator 0.1 and GPR151 activ -10.4.
C=CCNC(=O)/C(C#N)=C/c1c(Oc2ccccc2C)nc2ccccn2c1=O was read as TEAD-YAP inh 32.1*, MITF inh -11.1, FBW7 activator 0.0 and GPR151 activ -1.9.
For COc1ccccc1Cn1c(SCc2cccc(F)c2)nc2cc(C(=O)N3CCC4(CC3)OCCO4)ccc2c1=O the results were TEAD-YAP inh -2.7, MITF inh 6.8, FBW7 activator 0.9 and GPR151 activ -0.4.
For Cc1ccc(NC(=O)OCc2ccccc2)cc1N1CCCC1=O the results were TEAD-YAP inh -2.2, MITF inh -1.4, FBW7 activator -0.1 and GPR151 activ -0.1.
For Nc1c(C(=O)Nc2ccc(F)cc2)nnn1Cc1cccc(Cl)c1 the results were TEAD-YAP inh 32.7*, MITF inh 10.8, FBW7 activator 0.0 and GPR151 activ 0.5.
For COC(=O)c1ccc(CSc2nc3ccncc3[nH]2)cc1 the results were TEAD-YAP inh 91.5*, MITF inh 4.2, FBW7 activator 0.3 and GPR151 activ -2.6.
COc1ccc(/C=C/c2ccc3cccc(OC(C)=O)c3n2)cc1OC(C)=O was read as TEAD-YAP inh 75.2*, MITF inh 16.6, FBW7 activator 0.0 and GPR151 activ -4.4.
For COc1cc(OC)c(NC(=O)NCCNc2nc(C)cc(N3CCCCC3)n2)cc1Cl the results were TEAD-YAP inh 10.4, MITF inh 1.5, FBW7 activator -0.1 and GPR151 activ -1.0.
COc1ccc2ccccc2c1/C=C1\SC(=Nc2ccc(C)cc2)NC1=O was read as TEAD-YAP inh 53.2*, MITF inh -2.9, FBW7 activator 0.0 and GPR151 activ -1.1.
CCOC(=O)c1ccc(NC(=O)C(=O)Nc2ccc3nc4n(c(=O)c3c2)CCCCC4)cc1 was read as TEAD-YAP inh 7.1, MITF inh -2.1, FBW7 activator -0.1 and GPR151 activ -0.5.
`COc1cccc(-c2nc3ccccc3c(=O)n2NC(=O)c2ccc(C)c(C)c2)c1` gave TEAD-YAP inh 4.4, MITF inh 9.3, FBW7 activator 0.0 and GPR151 activ 1.1.
`c1nc(NC2CC2)c2[nH]c(Nc3ccc(N4CCOCC4)cc3)nc2n1` gave TEAD-YAP inh 34.7*, MITF inh 17.5, FBW7 activator 0.0 and GPR151 activ -2.6.
OCCC1CN(Cc2c(O)ccc3ccccc23)CCN1C1CCCC1 (configuration not stated) was read as TEAD-YAP inh 0.7, MITF inh 7.3, FBW7 activator -0.1 and GPR151 activ 0.7.
Screening O=C(NCCN1CCOCC1)c1cnc(NCc2ccc3c(c2)OCO3)s1 returned TEAD-YAP inh 2.9, MITF inh 12.1, FBW7 activator -0.1 and GPR151 activ 0.4.
Screening COc1ccc(-c2c(C)oc3cc(O)ccc3c2=O)cc1 returned TEAD-YAP inh 1.0, MITF inh -4.3, FBW7 activator -0.2 and GPR151 activ 1.4.
For Cc1ccccc1NC(=O)CSc1nc2cc3c(cc2cc1C#N)OCO3 the results were TEAD-YAP inh 6.0, MITF inh -5.9, FBW7 activator -0.1 and GPR151 activ 1.3.
C=CCN1CCN(C(c2ccccc2)c2nnnn2C2CCCC2)CC1 (configuration not stated) was read as TEAD-YAP inh -2.6, MITF inh 15.3, FBW7 activator 1.9* and GPR151 activ -0.3.
Screening CCN1CCN(S(=O)(=O)c2c(C)c(C)cc(C)c2C)CC1 returned TEAD-YAP inh 0.7, MITF inh -1.3, FBW7 activator 0.1 and GPR151 activ -0.5.
`COCCNC(=O)c1cnn2c1NC(c1ccc(F)cc1)CC2C(F)(F)F` (configuration not stated) gave TEAD-YAP inh 2.5, MITF inh 47.6, FBW7 activator 0.0 and GPR151 activ -1.7.

From PubChem BioAssay
